# ROMK primary: modulators of human ROMK potassium channel; P48048; Tet-inducible ROMK, thallium flux fluorescence; actives lie on both sides; B-score at 10 µM; 130,000 tested, 2% active; AID 1918;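 active means signal ratio slope over the read window, or its plate-corrected B-score, at least 3 SD from the plate mean, either direction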;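 further: B-score of the F/F0 ratio slope over 7 to 12 s after thallium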
# Cl transport mod: KCC2 (human) Cl- transport modulation | Q9H2X9 | KCC2 cells, thallium flux FluoZin-2 fluorescence | B-score of Tl+ flux slope (higher = more flux/activation; lower = inhibition) at 10 µM | 190,000 tested, 2.2% active | AID 1456;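 active means thallium flux slope and its plate-corrected score both differing from the plate sample mean at a set confidence after two filtering rounds, in either direction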;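 further: slope of fluorescence scaled to starting intensity during 10 to 20 s after thallium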
# Target sequence (Q9H2X9 whole entry, looked up): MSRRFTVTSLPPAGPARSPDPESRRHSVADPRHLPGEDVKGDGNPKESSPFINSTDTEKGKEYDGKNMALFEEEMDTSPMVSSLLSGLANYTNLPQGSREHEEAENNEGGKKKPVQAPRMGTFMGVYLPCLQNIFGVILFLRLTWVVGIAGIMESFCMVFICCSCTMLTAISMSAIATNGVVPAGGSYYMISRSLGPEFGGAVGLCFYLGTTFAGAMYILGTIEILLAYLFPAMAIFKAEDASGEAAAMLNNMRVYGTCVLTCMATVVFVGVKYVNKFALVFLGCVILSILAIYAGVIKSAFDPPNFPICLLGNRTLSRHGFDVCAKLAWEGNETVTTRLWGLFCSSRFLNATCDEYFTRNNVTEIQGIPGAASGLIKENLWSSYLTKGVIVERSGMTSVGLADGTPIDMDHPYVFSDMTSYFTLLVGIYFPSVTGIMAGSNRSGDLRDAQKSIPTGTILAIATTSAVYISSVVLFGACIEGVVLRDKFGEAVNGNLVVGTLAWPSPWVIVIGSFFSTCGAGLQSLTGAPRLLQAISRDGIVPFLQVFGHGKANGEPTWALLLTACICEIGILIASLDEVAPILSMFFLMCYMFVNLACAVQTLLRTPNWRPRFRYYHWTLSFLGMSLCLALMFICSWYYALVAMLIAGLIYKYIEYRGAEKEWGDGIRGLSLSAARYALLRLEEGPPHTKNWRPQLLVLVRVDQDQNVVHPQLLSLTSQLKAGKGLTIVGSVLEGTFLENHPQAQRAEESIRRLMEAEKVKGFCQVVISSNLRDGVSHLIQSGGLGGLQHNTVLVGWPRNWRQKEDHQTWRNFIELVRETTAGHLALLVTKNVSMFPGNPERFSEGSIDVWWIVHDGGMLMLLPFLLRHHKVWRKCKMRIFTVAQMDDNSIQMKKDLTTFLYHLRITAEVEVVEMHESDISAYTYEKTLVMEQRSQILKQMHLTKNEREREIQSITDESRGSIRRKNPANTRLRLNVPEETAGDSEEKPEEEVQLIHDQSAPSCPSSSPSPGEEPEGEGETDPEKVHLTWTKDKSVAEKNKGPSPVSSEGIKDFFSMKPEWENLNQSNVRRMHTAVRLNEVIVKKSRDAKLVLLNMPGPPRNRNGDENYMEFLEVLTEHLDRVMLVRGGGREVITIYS
# WT yeast gro inh: growth inhibition of WT yeast, mitochondrial fusion screen | AID 1362 | inhibition, % at 10 µM | 190,000 tested, 2.1% active | mitochondrial fusion phenotypic screen, WT strain; in the data active means inhibition above about 58%; tested in S. cerevisiae
# Insulin prom inh: TRM-6 insulin promoter activity inhibition | TRM-6 cells (human fetal islet line), insulin promoter-eGFP reporter, imaging; reporter expression induced with tamoxifen | inhibition, % at 2 µM | 130,000 tested, 0.9% active | AID 1273;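 active means inhibition above the mean plus 3 SD, with well images judged a real hit on visual review, cut at about 60% in these data, passing the limit was not always enough; inconclusive means inhibition over the cutoff but images rejected on review; inactive means inhibition not above the cutoff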
# Insulin prom up: MIN6 insulin promoter up-regulation | z-score at 5 µM | 190,000 tested, 0.3% active | MIN6 insulin promoter-GFP reporter, high-content imaging; stronger effect = higher value;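 active means z-score above 3 at 5 µM with at least 500 cells counted in the well; inconclusive means wells under 500 cells, flagged as cytotoxic or low count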
# L major viab: inhibitors of Leishmania major promastigote growth; Leishmania major promastigotes, resazurin fluorescence viability; inhibition, % at 10 µM; 200,000 tested, 9% active; AID 1063; in the data active means inhibition above about 50%;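 further: promastigotes grown with compound for 44 hours at 28 °C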
# KCC2 secondary: KCC2 (human) modulation, secondary assay | AID 1713 | shares compounds with Cl transport mod | 3,700 tested, 15% active | normalised thallium flux (F/F0 slope) at 10 µM | HEK293-KCC2, thallium flux, FluoZin2 fluorescence; stronger effect = higher value;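 active means thallium flux slope above the same plate's solvent-only control mean plus 3 SD; inconclusive means the two replicate wells disagree; inactive means no significant difference from solvent-only control wells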
# KCC2 bumet counter: thallium flux persisting under bumetanide in KCC2 cells, counter-screen secondary assay; AID 1714; shares compounds with Cl transport mod; 3,700 tested, 49% active; HEK293-KCC2 + bumetanide/ouabain, thallium flux FluoZin2; stronger effect = higher value; normalized thallium flux at 10 µM;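 active means thallium entry rate above the same plate's blocked-transporter control wells by more than 3 SD; inconclusive means the two repeat wells disagree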;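 further: raw slope of fluorescence over initial fluorescence between 10 and 20 s after thallium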
# KCC2 secondary2: confirmation of human KCC2 transport modulators; HEK293-KCC2, thallium flux FluoZin2 fluorescence; actives lie on both sides; F/F0 rise rate, 10–20 s post-thallium; 3,700 tested, 23% active; shares compounds with Cl transport mod; normalized thallium flux at 10 µM;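 active means thallium flux slope more than 3 SD above or below the plate's solvent-only control mean, mostly below; inconclusive means the two repeat wells disagreed; inactive means no significant shift from solvent-only controls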
# HEK293 Tl flux: parental HEK flux effect, counter-screen; thallium flux rate (normalised fluorescence) at 10 µM; shares compounds with Cl transport mod; AID 1716; HEK293 parental cells, thallium flux FluoZin2, ouabain; baseline-ratio fluorescence slope, 10–20 s after thallium; 3,700 tested, 46% active;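 active means thallium flux rate significantly above the same plate's solvent-only control wells, beyond their mean plus 3 SD; inconclusive means the two replicate wells gave conflicting results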
# KCC2 retest ouab: confirmation of human KCC2 modulators with ouabain; HEK293-KCC2, thallium flux FluoZin2 fluorescence; bidirectional: low = inhibitor, high = activator; raw Tl+ flux slope (below DMSO = inhibition, above = activation) at 10 µM; shares compounds with Cl transport mod; 3,700 tested, 48% active;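 active means thallium flux slope beyond 3 SD from same-plate DMSO control mean in most replicates, usually higher, sometimes lower; inconclusive means repeat tests gave conflicting results; inactive means no significant difference from controls in most replicates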;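 further: slope of initial-normalized fluorescence between seconds 10 and 20 after thallium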
# HEK counter2: parental HEK flux effect, counter-screen 2; shares compounds with Cl transport mod; HEK293 parental, thallium flux FluoZin-2 fluorescence slope; thallium flux slope at 10 µM; 3,700 tested, 33% active;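 active means thallium flux slope above the same plate's solvent-control mean plus 3 SD in both duplicate wells; inconclusive means duplicate wells that disagreed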;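 further: run without ouabain in cells lacking the KCC2 cotransporter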
# Hits are given with their value; n = inactive; u = inconclusive; x = not tested or not shown. Rows were chosen to be rich in hits. Some 12% of all compounds tested hit in one or more screens of this group.
SMILES,ROMK primary,Cl transport mod,WT yeast gro inh,Insulin prom inh,Insulin prom up,L major viab,KCC2 secondary,KCC2 bumet counter,KCC2 secondary2,HEK293 Tl flux,KCC2 retest ouab,HEK counter2
COc1ccc(C2(CNC(=O)c3ccco3)CCOCC2)cc1,x,n,n,n,n,n,x,x,x,x,x,x
O=C(NC1CCCC1)NS(=O)(=O)c1ccccc1Cl,n,5.7,n,n,n,n,n,n,n,n,n,n
CCOc1ccc(C2Nc3ccccc3C(CC)(CC)O2)cc1 (stereo not given),n,n,n,x,n,n,x,x,x,x,x,x
COc1cccc(-c2nc(CS(=O)(=O)CC(=O)NCc3ccccc3)c(C)o2)c1,x,-4.1,n,n,x,n,n,n,n,n,u,n
O=C(Nc1nnc(-c2ccccn2)o1)c1cccc(Br)c1,x,n,n,x,n,n,x,x,x,x,x,x
CN1/C(=C\C(=S)NC(=O)c2cccc(Br)c2)C(C)(C)c2ccccc21,x,4.6,65,x,n,n,n,0.014,n,u,u,n
O=Cc1cnc(N2CCN(Cc3ccccc3)CC2)s1,n,n,n,n,n,n,x,x,x,x,x,x
Brc1cccc(-c2cnc3n2CCCCC3)c1,n,x,n,n,n,n,n,n,n,n,n,n
CCN(CC)S(=O)(=O)c1ccc(C(=O)Nc2nnc(NC(=S)Nc3ccccc3)s2)cc1,x,n,x,x,n,x,x,x,x,x,x,x
S=C(NCc1cccs1)Nc1ccc(Br)cc1Cl,n,4.7,n,x,n,n,n,0.0095,n,0.011,n,0.012
Cc1ccc(C(=O)NCc2ccccc2)c(F)c1F,x,n,n,x,n,n,x,x,x,x,x,x
Cc1noc(C)c1CN(C(=S)NC1CC2CCC1C2)c1ccccc1 (stereo not given),n,n,n,x,n,n,x,x,x,x,x,x
O=C(NCc1cccnc1)c1ccc(COc2ccccc2Br)o1,x,-4.7,n,n,n,n,n,n,0.029,n,0.014,n
Cn1cccc1Cc1nnc(SCC(=O)NCCc2ccccc2)n1C,n,n,n,x,n,n,x,x,x,x,x,x
CCCCc1n[nH]c(=S)n1Cc1ccc(Cl)cc1,n,4.2,n,n,n,n,n,0.017,n,0.0094,n,n
Cc1ccc2c(c1)CCCN2C(=O)NC1CCCCC1,n,n,n,x,n,n,x,x,x,x,x,x
O=C(NC(=S)Nc1cccc2cccnc12)c1cccs1,n,2.83,n,x,n,n,n,0.00959,n,u,u,n
CN1CCN(C2=Nc3cc(F)ccc3Cc3ccccc32)CC1,x,n,n,x,n,x,x,x,x,x,x,x
N#Cc1c(-c2c(Cl)cccc2Cl)noc1/C=C/Nc1ccc(C(=O)O)cc1,n,-5.8,n,n,n,n,n,n,0.025,u,0.013,n
Cc1ccccc1OCC(=O)N=Nc1c(O)n(C)c2ccccc12,x,28.2,x,x,n,x,u,0.0287,n,0.0287,0.031,0.0221
Cc1ccc(Cn2cc(S(=O)(=O)c3ccc(Cl)cc3)c(=O)c3cc(F)ccc32)cc1,x,n,n,n,n,n,x,x,x,x,x,x
CC1=C(C#N)C(c2cccnc2)C2=C(CCCC2=O)N1 (stereo not given),x,n,n,n,n,n,x,x,x,x,x,x
CC(=O)OC1OCCOC1NC(=S)NCc1ccco1 (stereo not given),n,n,n,x,n,n,x,x,x,x,x,x
